Results filed as inconclusive are left out. A call without a number means that no potency is given here. Calls of active or inactive are those of the source. Calls come from the whole dose curve; as a rule, active = well fitted inhibition curve with a large enough effect; inconclusive = small, poorly fitted or top-dose-only effect; inactive = no such curve, though single readings can be large or run the other way.
Test: qHTS Assay for Lipid Storage Modulators: S3 Assay against Probe and Analogs
Conditions: Drosophila S3 cells, BODIPY lipid droplet fluorescence, 18-24 h, oleic acid added to induce droplets; series mostly up to 46.1 µM
In short: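 Drosophila S3 cells, 5,000/well, dosed with compounds (0.46% DMSO final) and oleic acid to induce lipid droplets, 18-24 h at 25 °C. BODIPY 493/503 and Cell Tracker Red read by laser-scanning cytometry; % activity relative to 20 uM Triacsin C.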

SMILES	Potency
O=C(Nc1cccc2nn(-c3ccc(F)cc3)cc12)c1ccccn1	inactive
CCOc1ccc(CCNC(=O)Cc2ccccc2)cc1OCC	inactive
CCOC(=O)C1CCN(C(=O)C(C)(C)NC(=O)Nc2cccc(OC)c2)CC1	inactive
CC1(C)CCC(c2ccc(Cl)cc2)=C(CN2CCN(c3ccc(C(=O)NS(=O)(=O)c4ccc(N[C@H](CCN5CCOCC5)CSc5ccccc5)c(S(=O)(=O)C(F)(F)F)c4)cc3)CC2)C1	526 nM (active)
CCOc1ccc(CCNC(=O)c2cc3sccc3n2CCN2CCN(C)CC2)cc1OCC	332 nM (active)
CCOc1ccc(CCNC(=O)c2ccnn2Cc2cccc(C)c2)cc1OCC	inactive
O=C(NC1CCCc2c1cnn2CCO)c1ccccn1 (stereo not drawn)	inactive
O=C(NC1CCCc2c1cnn2-c1ccc(F)cc1F)c1ccsc1 (stereo not drawn)	11.8 nM (active)
CCOc1ccc(CCNC(=O)c2cc3ccccc3o2)cc1OCC	inactive
CCOc1ccc(CCNC(=O)c2ccc3[nH]ccc3c2)cc1OCC	inactive
CCOc1ccc(CCNC(=O)c2cccs2)cc1OCC	inactive
CCOc1ccc(CCNC(=O)CN(C)C)cc1OCC	inactive
COc1cccc(-n2ncc3c2CCCC3NC(=O)c2ccccn2)c1 (stereo not drawn)	3.7 nM (active)
O=C(O)CCc1ccc(NCc2cccc(Oc3ccccc3)c2)cc1	inactive
CCOc1ccc(CCNC(=O)c2cc3c(s2)CCC3)cc1OCC	332 nM (active)
O=C(Cc1ccccc1)NC1CCCc2c1cnn2-c1ccc(F)cc1F (stereo not drawn)	inactive
O=C(NC1CCCc2c1cnn2-c1cccc(O)c1)c1ccccn1 (stereo not drawn)	41.8 nM (active)
O=C(NC1CCCc2c1cnn2-c1ccc(F)cc1F)C1CC1 (stereo not drawn)	inactive

Reference: PubChem BioAssay AID652175 (National Center for Advancing Translational Sciences (NCATS), 2013)
